In PubChem BioAssay (NCATS):
Inconclusive results are not listed. Entries that show only a call come without a potency. Unmarked numbers belong to inactive results. Calls of active or inactive are those of the source. The call rests on the fitted dose curve; in most records, active means well fitted curve in the direction sought with a large enough effect; inconclusive means small, poorly fitted or top-dose-only effect, or another doubt; inactive means no such curve, though single readings can be large; an effect the other way counts as inactive or inconclusive.

Legend:
[1] = qHTS of pediatric cancer cell lines to identify multiple opportunities for drug repurposing: Primary screen for OHS-50 cells (AID 1347103); further: nearly all actives have a fitted effect of over 40% in size; further: potency means the concentration at half of the fitted maximal effect
How it was run: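 Cells (500-1,000/well) rested 5 h, then received compounds for 48 h; metabolically active cells were measured by CellTiter-Glo luminescence. Final concentrations spanned up to 46 µM (MIPE, 11-point) or 0.59 nM-46 µM (NPC, 8-point) in primary screens, 11-point in follow-ups.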

[2] = qHTS of pediatric cancer cell lines to identify multiple opportunities for drug repurposing: Primary screen for MG 63 (6-TG R) cells (AID 1347105); further: nearly all actives have a fitted effect of over 50% in size; further: potency means the concentration at half of the fitted maximal effect
How it was run: (§1)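 Plated cells (500-1,000 per well, growth media) were allowed to settle for 5 hours, treated with compound dilutions for 48 hours, then lysed with CellTiter-Glo for 15 min at room temperature before luminescence reading.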

[3] = qHTS of pediatric cancer cell lines to identify multiple opportunities for drug repurposing: Primary screen for control Hh wild type fibroblast cells (AID 1347106); further: nearly all actives have a fitted effect of over 55% in size; further: potency means the concentration at half of the fitted maximal effect
How it was run: (§2)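 Cells (500-1,000/well) in growth media were settled 5 h at 37 degrees C, then given compounds for 48 h. Viability was read as CellTiter-Glo luminescence. Primary runs used MIPE at 11 points (0.78 nM-46 µM) and NPC at 8 points (0.59 nM-46 µM); follow-ups used 11 points.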

[4] = qHTS of pediatric cancer cell lines to identify multiple opportunities for drug repurposing: Primary screen for Rh30 cells (AID 1347107); further: series mostly up to about 46 µM; nearly all actives have a fitted effect of over 75% in size
How it was run: as §2

[5] = qHTS of pediatric cancer cell lines to identify multiple opportunities for drug repurposing: Confirmatory screen for NB1643 cells (AID 1347109); further: nearly all actives have a fitted effect of over 45% in size; further: potency means the concentration at half of the fitted maximal effect
How it was run: as §2

[6] = qHTS of pediatric cancer cell lines to identify multiple opportunities for drug repurposing: Confirmatory screen for A673 cells (AID 1347110);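 further: potency means the concentration at half of the fitted maximal effect; cells exposed to compound for 48 h before the viability read; nearly all actives have a fitted effect of over 65% in size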
How it was run: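 Concentration-response curves came straight from titrations: 11 points (0.78 nM to 46 µM) for MIPE and several concentrations (0.59 nM to 46 µM) for NPC in primary, 11 points in follow-up. Readout: ATP luminescence at 48 h.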

[7] = qHTS of pediatric cancer cell lines to identify multiple opportunities for drug repurposing: Confirmatory screen for SK-N-MC cells (AID 1347111);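 further: cells exposed to compound for 48 h before the readout; nearly all actives have a fitted effect of over 70% in size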; further: potency means the concentration at half of the fitted maximal effect
How it was run: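 Metabolically active cells were quantified by ATP-dependent luminescence (CellTiter-Glo, 15 min at room temperature) following 48 h treatment. Cells had been plated at 500-1,000 per well and settled for 5 h beforehand.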

[8] = qHTS of pediatric cancer cell lines to identify multiple opportunities for drug repurposing: Confirmatory screen for BT-12 cells (AID 1347112); further: nearly all actives have a fitted effect of over 55% in size; further: potency means the concentration at half of the fitted maximal effect
How it was run: as §2

[9] = qHTS of pediatric cancer cell lines to identify multiple opportunities for drug repurposing: Primary screen for Rh41 cells (AID 1347108); further: nearly all actives have a fitted effect of over 70% in size; further: potency means the concentration at half of the fitted maximal effect
How it was run: as §1

[10] = qHTS of pediatric cancer cell lines to identify multiple opportunities for drug repurposing: Primary screen for RD cells (AID 1347104); further: nearly all actives have a fitted effect of over 55% in size; further: potency means the concentration at half of the fitted maximal effect
How it was run: as §1

**Q.** For `COC(=O)C1C2CC3c4[nH]c5cc(OC)ccc5c4CCN3CC2CC(OC(=O)c2cc(OC)c(OC)c(OC)c2)C1OC` (stereo not drawn), which Potency [1] is on record?
**A.** 27.3 µM (active)

**Q.** What about the Potency [2] of the same compound?
**A.** inactive

**Q.** What about the Potency [3] of the same compound?
**A.** inactive

**Q.** And the Potency [4]?
**A.** inactive

**Q.** And the Potency [5]?
**A.** 5.22 µM (active)

**Q.** What about the Potency [6] of the same compound?
**A.** 3.29 µM (active)

**Q.** What about the Potency [7] of the same compound?
**A.** 0.369 µM (active)

**Q.** And the Potency [8]?
**A.** 2.61 µM (active)

**Q.** With `CCc1ccc(C(=O)Nc2cc(CN3CCN(C)CC3)cc(C(F)(F)F)c2)cc1C#Cc1cnc2ccnn2c1` as the compound, how does the Potency [1] read?
**A.** 12.2 µM (active)

**Q.** And the Potency [2]?
**A.** 18.7 µM (active)

**Q.** And the Potency [3]?
**A.** inactive

**Q.** What about the Potency [9] of the same compound?
**A.** 9.35 µM (active)

**Q.** With `CC(Cc1ccc(O)c(O)c1)(NN)C(=O)O` (stereo not drawn) as the compound, how does the Potency [1] read?
**A.** inactive

**Q.** And the Potency [2]?
**A.** inactive

**Q.** And the Potency [3]?
**A.** inactive

**Q.** Which Potency [1] does the source give for `O=C(c1ccc(F)cc1)N1CCC[C@H](c2nc(-c3ccc(F)cc3)no2)C1` here?
**A.** inactive

**Q.** What about the Potency [2] of the same compound?
**A.** inactive

**Q.** What about the Potency [3] of the same compound?
**A.** inactive

**Q.** What does the source list for `Nc1ccn(C[C@@H](CO)OCP(=O)(O)O)c(=O)n1`?
**A.** Potency [1]: inactive; Potency [2]: inactive; Potency [3]: inactive; Potency [9]: inactive

**Q.** For `CNC(=O)c1ccc(Nc2cc(Nc3ccccc3S(=O)(=O)C(C)C)c3cc[nH]c3n2)nc1`, which Potency [1] is on record?
**A.** 0.544 µM (active)

**Q.** And the Potency [2]?
**A.** 5.9 µM (active)

**Q.** What about the Potency [3] of the same compound?
**A.** inactive

**Q.** And the Potency [9]?
**A.** 5.9 µM (active)

**Q.** And the Potency [5]?
**A.** 1.47 µM (active)

**Q.** And the Potency [6]?
**A.** 1.17 µM (active)

**Q.** And the Potency [7]?
**A.** 2.61 µM (active)

**Q.** What about the Potency [8] of the same compound?
**A.** 13.1 µM (active)

**Q.** With `NC(=O)N1CCC(CC(=O)N2CCC([C@H]3c4ncc(Br)cc4CCc4cc(Cl)cc(Br)c43)CC2)CC1` as the compound, how does the Potency [1] read?
**A.** 8.63 µM (active)

**Q.** And the Potency [2]?
**A.** 18.7 µM (active)

**Q.** And the Potency [3]?
**A.** inactive

**Q.** What about the Potency [9] of the same compound?
**A.** 5.9 µM (active)

**Q.** Which results are given for `C[N+](C)([O-])CCNc1ccc(NCC[N+](C)(C)[O-])c2c1C(=O)c1c(O)ccc(O)c1C2=O`?
**A.** Potency [1]: inactive; Potency [2]: inactive; Potency [3]: inactive; Potency [8]: inactive

**Q.** For `CN(C)CC[C@H](c1ccc(Cl)cc1)c1ccccn1`, which Potency [1] is on record?
**A.** inactive

**Q.** And the Potency [2]?
**A.** inactive

**Q.** What about the Potency [3] of the same compound?
**A.** inactive

**Q.** What about the Potency [4] of the same compound?
**A.** inactive

**Q.** With `COc1cc([C@@H]2c3cc4c(cc3[C@@H](O[C@@H]3O[C@@H]5CO[C@@H](c6cccs6)O[C@@H]5[C@H](O)[C@@H]3O)[C@H]3COC(=O)[C@H]23)OCO4)cc(OC)c1O` as the compound, how does the Potency [1] read?
**A.** 0.485 µM (active)

**Q.** What about the Potency [10] of the same compound?
**A.** 2.96 µM (active)

**Q.** And the Potency [6]?
**A.** 0.657 µM (active)

**Q.** And the Potency [7]?
**A.** 0.104 µM (active)

**Q.** What about the Potency [8] of the same compound?
**A.** 3.69 µM (active)

**Q.** Which results are given for `Cn1cc(C[C@@H](N)C(=O)O)c2ccccc21`?
**A.** Potency [1]: inactive; Potency [2]: inactive; Potency [4]: inactive

**Q.** What does the source list for `N#Cc1ccc(COC[C@H]2O[C@@H](n3c(NCc4ccc(Cl)c(Cl)c4)nc4c(N)ncnc43)[C@@H](O)[C@@H]2O)cc1`?
**A.** Potency [1]: 6.85 µM (active); Potency [2]: inactive; Potency [3]: inactive

**Q.** With `Cn1cnc2c(F)c(Nc3ccc(Br)cc3F)c(C(=O)NOCCO)cc21` as the compound, how does the Potency [1] read?
**A.** inactive

**Q.** And the Potency [2]?
**A.** inactive

**Q.** And the Potency [3]?
**A.** inactive

**Q.** And the Potency [4]?
**A.** inactive

**Q.** With `O=c1c(O)c(-c2ccc(O)c(O)c2)oc2cc(O)ccc12` as the compound, how does the Potency [1] read?
**A.** 21.7 µM (active)

**Q.** What about the Potency [2] of the same compound?
**A.** inactive

**Q.** For `CC(C=CC=C(C)C=CC1=C(C)CCCC1(C)C)=CC=CC=C(C)C=CC=C(C)C=CC1=C(C)CCCC1(C)C`, which Potency [10] is on record?
**A.** 29.6 µM (active)

**Q.** What does the source list for `Nc1nc2c(c(=O)[nH]1)N(C=O)[C@H](CNc1ccc(C(=O)N[C@@H](CCC(=O)O)C(=O)O)cc1)CN2`?
**A.** Potency [1]: 27.3 µM (active); Potency [2]: inactive; Potency [4]: inactive; Potency [9]: inactive; Potency [5]: inactive; Potency [7]: 10.4 µM (active); Potency [8]: inactive

**Q.** For `c1ccc2c(Oc3nc(Nc4ccc(N5CCOCC5)cc4)c4ncn(C5CCCCC5)c4n3)cccc2c1`, which Potency [10] is on record?
**A.** inactive

**Q.** And the Potency [2]?
**A.** inactive

**Q.** And the Potency [3]?
**A.** inactive

**Q.** What about the Potency [4] of the same compound?
**A.** inactive

**Q.** For `COc1ccc(C[C@@H](C)[C@@H](C)Cc2ccc(OC)c(OC)c2)cc1OC`, which Potency [1] is on record?
**A.** 0.685 µM (active)

**Q.** What about the Potency [4] of the same compound?
**A.** inactive

**Q.** And the Potency [7]?
**A.** 10.4 µM (active)

**Q.** Which results are given for `COc1cc(C=CC(=O)CC(=O)C=Cc2ccc(O)c(OC)c2)ccc1O`?
**A.** Potency [1]: 39.5 µM (active); Potency [9]: 30.3 µM (active); Potency [5]: 30.2 µM (active); Potency [6]: 10.7 µM (active); Potency [7]: 15.1 µM (active); Potency [8]: 38 µM (active)

**Q.** What does the source list for `NS(=O)(=O)OC[C@@H]1C[C@@H](n2ccc3c(N[C@H]4CCc5ccccc54)ncnc32)C[C@H]1O`?
**A.** Potency [1]: inactive; Potency [3]: 6.62 µM (active); Potency [9]: 1.87 µM (active); Potency [5]: inactive; Potency [6]: 14.7 µM (active); Potency [7]: inactive; Potency [8]: inactive

**Q.** With `O=[N+]([O-])c1cn2c(n1)OC[C@@H](OCc1ccc(OC(F)(F)F)cc1)C2` as the compound, how does the Potency [10] read?
**A.** inactive

**Q.** What about the Potency [2] of the same compound?
**A.** inactive

**Q.** What does the source list for `C[C@]12C=CC(=O)N[C@@H]1CC[C@H]1[C@H]3CC[C@@H](C(=O)Nc4cc(C(F)(F)F)ccc4C(F)(F)F)[C@@]3(C)CC[C@@H]12`?
**A.** Potency [10]: inactive; Potency [2]: inactive; Potency [3]: inactive; Potency [4]: inactive

**Q.** With `CCCc1nc(C(C)(C)O)c(C(=O)O)n1Cc1ccc(-c2ccccc2-c2nn[nH]n2)cc1` as the compound, how does the Potency [10] read?
**A.** inactive

**Q.** And the Potency [2]?
**A.** inactive

**Q.** And the Potency [3]?
**A.** inactive

**Q.** And the Potency [4]?
**A.** inactive

**Q.** With `COc1cc([C@@H]2c3cc4c(cc3[C@H](O)[C@H]3COC(=O)[C@@H]23)OCO4)cc(OC)c1OC` as the compound, how does the Potency [1] read?
**A.** 0.172 µM (active)

**Q.** What about the Potency [4] of the same compound?
**A.** inactive

**Q.** And the Potency [6]?
**A.** 0.928 µM (active)

**Q.** What about the Potency [7] of the same compound?
**A.** 0.585 µM (active)

**Q.** What about the Potency [8] of the same compound?
**A.** 1.04 µM (active)

**Q.** With `CN[C@@H]1C[C@H]2O[C@@](C)([C@H]1OC)n1c3ccccc3c3c4c(c5c6ccccc6n2c5c31)C(=O)N[C@H]4O` as the compound, how does the Potency [1] read?
**A.** 0.217 µM (active)

**Q.** What about the Potency [2] of the same compound?
**A.** 0.187 µM (active)

**Q.** What about the Potency [9] of the same compound?
**A.** 5.9 µM (active)

**Q.** What about the Potency [5] of the same compound?
**A.** 0.737 µM (active)

**Q.** And the Potency [6]?
**A.** 0.369 µM (active)

**Q.** And the Potency [7]?
**A.** 0.233 µM (active)
